Test results published in PubChem BioAssay.
Activity calls are given as the source filed them.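 The calls were made as follows: active = inhibition above the hit cutoff set in the earlier primary screen (cut at about 27% in these data); inactive = the rest.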

These compounds were tested against Protein phosphatase methylesterase 1 (Homo sapiens) (UniProt Q9Y570) (assay: PME-1 inhibitor activity retest, confirmation, biochemical, fluorescence polarization, FP-Rh probe, triplicate (AID 2171;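 also: 0% = enzyme with DMSO and 100% = wells lacking PME-1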)). Details: recombinant PME-1, FP-Rh probe fluorescence polarization; at 5.9 µM; active compounds read high.
Chain of Protein phosphatase methylesterase 1 (Homo sapiens) (Q9Y570 whole entry, looked up): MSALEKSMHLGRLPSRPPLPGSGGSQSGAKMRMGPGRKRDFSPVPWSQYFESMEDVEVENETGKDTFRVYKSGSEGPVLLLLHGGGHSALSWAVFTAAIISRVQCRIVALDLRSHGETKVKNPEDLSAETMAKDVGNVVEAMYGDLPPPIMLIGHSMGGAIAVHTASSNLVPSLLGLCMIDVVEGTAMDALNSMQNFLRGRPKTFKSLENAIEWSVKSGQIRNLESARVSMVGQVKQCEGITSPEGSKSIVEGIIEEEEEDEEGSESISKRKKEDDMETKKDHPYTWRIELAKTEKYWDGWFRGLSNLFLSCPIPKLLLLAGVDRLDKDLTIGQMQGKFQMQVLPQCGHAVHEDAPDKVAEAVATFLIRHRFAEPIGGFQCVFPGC

inhibition, active:
CC(C)c1ccc2[nH]c(O)c(N=NC(=O)c3ccc(CSc4nncn4C)cc3)c2c1 104%
COc1ccc(N2CCN(C(=O)C3CCN(S(=O)(=O)c4ccc(F)cc4)CC3)CC2)cc1 59.1%
Fc1cccc2sc(Nc3nnc(-c4ccccc4)o3)nc12 33%
COc1cc(/C=N\Nc2nc3ccccc3o2)cc(OC)c1OC 31.4%
Cc1ccc(C)c(NC(=O)COC(=O)c2cccc3c2C(=O)c2ccccc2C3=O)c1 92.7%
Cc1cccc2cc(/C=N/Nc3ccc(C(=O)O)cc3)c(Cl)nc12 43.7%
Oc1ccc(/C=N/Nc2ccnc3cc(Cl)ccc23)c(O)c1O 51.8%
Cc1ccc(OCCn2cc(/C=N/NC(=O)c3ccncc3)c3ccccc32)cc1 33.5%
COc1cccc(-c2nnc(Nc3nc4c(F)cccc4s3)o2)c1 46.2%
Oc1cccc(NC(=S)N=Nc2c(O)[nH]c3ccc(Br)cc23)c1 42%
Oc1ccc(/C=N/Nc2cccc3cccnc23)c(O)c1 82.7%
O=C(O)c1ccc(N=Nc2c(O)[nH]c3cc(Cl)ccc23)cc1 116%
CCc1cccc(CC)c1NC(=O)COc1ccccc1C(=O)c1cc(C#N)c(=O)n(C2CCCCC2)c1 35.9%

inhibition, inactive:
O=C(OCCOCCN=C1NS(=O)(=O)c2ccccc21)c1ccccc1Br 5.54%
CSc1ccccc1C(=O)NCCCn1ccnc1 5.36%
c1cc2c3c(cccc3c1)NC1(CCC3(CC1)Nc1cccc4cccc(c14)N3)N2 0.95%
Oc1ccc(/C=N/Nc2ccnc3cc(Cl)ccc23)cc1O 5.4%
O=C(/C=C1\NC2(CCCC2)Cc2ccccc21)C(=O)N/N=C/c1ccc(O)c(O)c1 -18.9%
CCOC(=O)Cc1csc(NC(=O)c2sc3nc4cc(C)ccc4cc3c2N)n1 20.8%
N#C/C(=C/c1ccc(O)c(O)c1)c1nc2ccccc2[nH]1 -30.6%
O=c1[nH]c(N/N=C\c2ccc3c(c2)OCO3)nc2ccccc12 24.6%
O=c1ccc2cc3c([nH]c4ccc(Br)cc43)oc-2c1O -63.1%
CCc1ccc(NC(=O)Nc2cccs2)cc1 17.9%
CCN(CC)S(=O)(=O)c1ccc(Cl)c(NC(=O)COC(=O)c2ccc(O)cc2)c1 24.9%
COc1ccc(-c2oc(NC(=O)CCl)c(C#N)c2-c2ccc(OC)cc2)cc1 22.7%
